Shown are actives, neighbours in structure and some others; about 2.5% of the full set was active somewhere.
Cruzain inh Det – inhibitors of Trypanosoma cruzi cruzain with detergent | P25779 | Potency, µM, for the others: max response, negative = inhibition, hits mostly inhibitors | purified cruzain, Z-FR-AMC fluorescence, 0.01% Triton | 200,000 compounds, 0.43% hits;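 further: plate controls were neutral wells for no effect and buffer without enzyme for full effect; nearly all actives have a fitted effect of over 40% in size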
Target sequence (P25779 123-467 limits assumed): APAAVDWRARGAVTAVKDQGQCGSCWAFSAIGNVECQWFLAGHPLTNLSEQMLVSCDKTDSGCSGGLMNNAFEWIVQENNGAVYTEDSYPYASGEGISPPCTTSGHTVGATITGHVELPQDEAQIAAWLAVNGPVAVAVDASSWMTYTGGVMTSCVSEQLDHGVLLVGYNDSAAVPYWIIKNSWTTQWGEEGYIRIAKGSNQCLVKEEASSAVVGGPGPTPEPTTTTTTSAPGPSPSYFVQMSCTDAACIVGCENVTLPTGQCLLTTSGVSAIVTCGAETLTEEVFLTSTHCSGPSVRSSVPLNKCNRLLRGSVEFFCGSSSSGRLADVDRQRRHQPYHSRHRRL
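Read-out: AMC fluorescence (360 nm excitation, 450 nm emission), four reads over 2 min, first-to-third difference used. Conditions: cruzain 1.5 nM, Z-FR-AMC 2 uM, pH 5.5 acetate, 5 mM DTT, 0.01% Triton X-100.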
Cruzain noTriton – blocks cruzain activity in detergent-free assay | purified cruzain, Z-FR-AMC fluorescence, no detergent | Potency, µM, for inactives: max response, negative = inhibition, most hits filed as inhibitors | 200,000 compounds, 2.3% hits | P25779;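 further: plate controls were enzyme without inhibitor for no effect and buffer without enzyme for full effect; nearly all actives have a fitted effect of over 40% in size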
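Purified cruzain at 1.5 nM, pre-incubated 15 min with compound at room temperature in 100 mM sodium acetate pH 5.5, 5 mM DTT, 0.00005% Triton X-100. Reaction started with 2 uM Z-FR-AMC; AMC fluorescence increase over 60 s gives rate.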
Starred values were filed as active, the others as inactive; u = inconclusive. The call rests on the fitted dose curve; in most records, active means well fitted curve in the direction sought with a large enough effect; inconclusive means small, poorly fitted or top-dose-only effect, or another doubt; inactive means no such curve, though single readings can be large; an effect the other way counts as inactive or inconclusive. Potency means the concentration at half of the fitted maximal effect.

SMILES	Cruzain inh Det	Cruzain noTriton
O=C(Nc1nc2c(Cl)cccc2s1)c1ccc(S(=O)(=O)N2CCc3ccccc32)cc1	-2%	3.2µM*
Cc1cc(C)c(S(=O)(=O)Nc2ccc3c4c(cccc24)CC3)c(C)c1	-3%	20µM*
O=C1CN2CCN(CC2)CC(=O)Nc2ccc(cc2)S(=O)(=O)c2ccc(cc2)NC(=O)CN2CCN(CC2)CC(=O)Nc2ccc(cc2)S(=O)(=O)c2ccc(cc2)N1	3.2µM*	3.2µM*
COc1cc(NC(=O)CCc2c(C)nc3nc(-c4cc(OC)cc(OC)c4)nn3c2C)cc(OC)c1	-1%	-4%
CCc1c(C)nc2nncn2c1Nc1ccc(C(C)C)cc1	-4%	4%
C[C@H]1C=C2C=C[C@H](C)[C@H](CC[C@@H]3C[C@@H](O)CC(=O)O3)[C@H]2[C@@H](OC(=O)[C@@H](C)CCO)C1	-10%	u
Cc1c([C@@H](C)C2NC[C@H](C)C[C@@H]2O)ccc2c1C[C@@H]1[C@H]2CC=C2C[C@@H](O)CC[C@@]21C (some centres not stated)	1%	-5%
CCOc1cccc(-c2nnc3sc(-c4ccc(C)cc4)nn23)c1	-3%	u
Oc1c(C(c2ccccc2F)N2CCN(c3ccccc3F)CC2)sc2nc(-c3ccco3)nn12 (configuration not stated)	-7%	-4%
Cc1ccc(C)c(NC(=O)CSc2nccn2-c2cccc(C)c2C)c1	-6%	-9%
CN(C)c1ccc(C(=S)N2CCCCCC2)cc1	14µM*	6.3µM*
Cc1ccc(C(=O)COC(=O)c2cc(-c3ccccc3)nc3ccccc23)cc1C	-2%	-5%
CCC1CN(C(=O)N2CCC(C(=O)N3CCN(c4ccccc4)CC3)CC2)c2ccccc2O1 (configuration not stated)	-5%	-11%
c1csc(C2Nc3cccc4cccc(c34)N2)c1	-8%	7.9µM*
COc1ccc(C(=O)N/N=C/c2sc3ccccc3c2O)cc1	-3%	-14%
COCCNC(=O)c1ccc2c(c1)N(Cc1cc(C)ccc1C)C(=O)c1ccccc1S2=O (configuration not stated)	-1%	u
O=C(CCCn1c(=O)c2cccn2c2cccnc21)Nc1ccccc1Br	-1%	8%
c1cc2c3c(cccc3c1)NC1(CCCCCC1)N2	-1%	13µM*
CC(=O)NCCC(=O)Nc1sc2c(c1-c1nc3ccccc3[nH]1)CCCC2	-9%	-13%
COc1cc(NC(=S)NC(=O)c2c(OC)cccc2OC)ccc1NC(=O)c1cccs1	-7%	-14%
O=C(Nc1ccc(Oc2ccccc2)cc1)c1ccc(F)c(S(=O)(=O)N2CCN(c3cccc(Cl)c3)CC2)c1	1%	4µM*
CCCSc1ncc(Cl)c(C(=O)N2CCN(c3ccc(OC)cc3)CC2)n1	-6%	-8%
Cc1ccc(S(=O)(=O)n2ccc(-c3ccc(OCc4c(F)cccc4Cl)cc3)n2)cc1	2%	32µM*
CCCC(=O)NCc1ccc2c(c1)cc(C)n2C	7%	4%
Cc1ccc(C)c(CN2C(=O)c3ccccc3S(=O)(=O)c3ccc(C(=O)NCCc4ccc(Cl)cc4)cc32)c1	5%	10µM*
SMILES	Cruzain inh Det	Cruzain noTriton
O=C(Nc1cc(Cl)cc(Cl)c1)c1ccc(F)c(S(=O)(=O)N2CCCC2)c1	-3%	25µM*
O=C(NCc1ccc(F)cc1)C1CCN(C(=O)c2ccc(-n3ccc4ccccc43)s2)CC1	-7%	6%
Cc1ccc(C)c2[nH]c(=O)c(CN(Cc3ccc4c(c3)OCO4)Cc3nnnn3Cc3ccco3)cc12	-1%	-7%
COc1ccc(-n2c(=O)c(-c3ccccc3)nc3cnc(N4CCN(C)CC4)nc32)cc1	0%	-2%
CCc1nonc1NC(=O)c1oc2cc(C)c(C)cc2c1C	1%	0%
COc1cc2nc(NC(=O)c3ccc(S(=O)(=O)N4CCc5ccccc54)cc3)sc2cc1OC	-2%	-28%
Cc1ccc2[nH]c(=O)c(CN(Cc3nnnn3Cc3ccccc3)C3CCCC3)cc2c1	-13%	3%
CC(NC(=O)c1ccc(F)cc1)c1nc2ccccc2n1Cc1ccccc1F (configuration not stated)	0%	3%
Cc1cccc(NC(=O)CN2C(=O)S/C(=C\C(=O)Nc3ccc(Cl)cc3)C2=O)c1	-1%	13µM*
Cc1cccc(Cn2c(C)c(CNC3CCCCC3)c(C(=O)O)c2C)c1	-2%	4%
O=C(NCCC1=CCCCC1)c1ccc2c(c1)N(Cc1cccc(Cl)c1)C(=O)c1ccccc1S2(=O)=O	-1%	u
O=c1c2sc3ccccc3c2n(Cc2cccc(Cl)c2)c(=O)n1Cc1ccc(F)cc1	-4%	6.3µM*
O=C1/C(=C/c2ccccc2O)SC(=S)N1Cc1cccnc1	-6%	-3%
COc1ccc(-c2cc(C(=O)NCc3ccc(F)cc3)c3c(-c4ccc(F)cc4)[nH]nc3n2)cc1OC	0%	u
Cc1ccc(C(=O)c2cnc3cc4c(cc3c2S(=O)(=O)c2ccccc2)OCCO4)cc1	-7%	u
N#Cc1ccc(N/N=C/c2cn(-c3ccccc3)nc2-c2ccccc2)c([N+](=O)[O-])c1	-5%	5µM*
COc1ccc(S(=O)(=O)N2CCCCC2)cc1C(=O)Nc1cccc(C(F)(F)F)c1	-1%	-1%
COc1cccc(/C=C/c2nc(C#N)c(N3CCC(C(N)=O)CC3)o2)c1	28µM*	u

Compound activity deposited in PubChem by National Center for Advancing Translational Sciences (NCATS).
